Test results: PubChem BioAssay (EPA / NIEHS)
“And” between values parts separate entries of the source, which are not always exact repeats. Identical values can stand only once. More than one record can exist for a structure, and the calls need not agree. The source made the active and inactive calls. The calls were made as follows: active = hit-call score of the fitted dose curve at least 0.9, where 1 is the maximum; inactive = score below 0.9.

Key:
[1] = target: Transcription factor Sp1 (Homo sapiens) (UniProt P08047); test: ATG_Sp1_CIS: Attagene CIS-FACTORIAL HepG2 Assay for human Specificity Protein 1 (Sp1) (AID 2282961); conditions: HepG2 Sp1 cis-reporter transcription, actives raise or lower the signal
Procedure, shortened: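 HepG2 cells transiently transfected with multiple reporter transcription units driven by cis-regulatory elements; Sp1-responsive reporter mRNA measured 24 h after dosing by RT-PCR and capillary electrophoresis fluorescence, fitted bidirectionally against DMSO baseline.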

[2] = ATG_SREBP_CIS: Attagene CIS-FACTORIAL HepG2 Assay for human Sterol Regulatory Element Binding (SREBP) (AID 2282962); conditions: HepG2 Attagene cis-factorial SREBP reporter, mRNA; actives raise or lower the signal
Procedure, shortened: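 In this cis-format assay, HepG2 liver cells express reporters controlled by promoter elements responsive to native transcription factors. Exposure lasts 24 h; reporter mRNA fluorescence from capillary electrophoresis gives the signal, fitted bidirectionally against DMSO.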

[3] = target: Signal transducer and activator of transcription 3 (Homo sapiens) (UniProt P40763); test: ATG_STAT3_CIS: Attagene CIS-FACTORIAL HepG2 Assay for human Signal Transducer and Activator of Transcription 3 (STAT3) (AID 2282963); conditions: HepG2, Attagene cis-factorial STAT3 reporter transcription; actives raise or lower the signal
Procedure, shortened: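 Readout: fluorescent reporter mRNA fragments resolved by capillary electrophoresis. Setup: HepG2 transfected with MRTUs reporting endogenous transcription-factor activity, dosed 24 h. Gain or loss of signal fitted bidirectionally against DMSO control.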

[4] = ATG_TA_CIS: Attagene CIS-FACTORIAL HepG2 Assay for human TA Basal Promoter (AID 2282964); conditions: HepG2 Attagene CIS-factorial TA basal promoter reporter; actives raise or lower the signal
Procedure, shortened: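 HepG2 cells transiently transfected with multiplexed cis-promoter reporter units, dosed 24 h. Reporter mRNA measured by RT-PCR, 6-FAM labelling, HpaI digestion and capillary electrophoresis; bidirectional fit versus DMSO baseline, serving as background control.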

[5] = ATG_TCF_b_cat_CIS: Attagene CIS-FACTORIAL HepG2 Assay for human T-Cell-Factor with beta-catenin (TCF/b-cat) (AID 2282965); conditions: HepG2 TCF/beta-catenin cis-reporter transcription, actives raise or lower the signal
Procedure, shortened: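 HepG2, transient MRTU transfection, cis-element-driven reporters (endogenous TFs). 24 h compound exposure. Readout: reporter mRNA by RT-PCR + 6-FAM primer extension, HpaI digest, capillary electrophoresis. Gain/loss fit vs DMSO baseline.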

[6] = ATG_TAL_CIS: Attagene CIS-FACTORIAL HepG2 Assay for human TAL Basal Promoter (AID 2282966); conditions: HepG2 Attagene cis-factorial TAL promoter reporter; actives raise or lower the signal;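 also: background control endpoint measuring basal TAL promoter reporter mRNA not a specific factor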
Procedure, shortened: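 After 24 hours of chemical exposure, transfected HepG2 cells yielded RNA that was converted to 6-FAM-labelled, HpaI-digested reporter fragments for capillary electrophoresis. Values derive from bidirectional fitting against DMSO controls.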

[7] = ATG_TGFb_CIS: Attagene CIS-FACTORIAL HepG2 Assay for human Transforming Growth Factor (TGF) (AID 2282967); conditions: HepG2 Attagene CIS TGFb reporter, mRNA transcription; actives raise or lower the signal
Procedure, shortened: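 HepG2 cells transiently transfected with cis-promoter-driven multiplexed reporter units; 24 h compound exposure. Reporter mRNA measured by RT-PCR, 6-FAM labeling, HpaI digestion and capillary electrophoresis; bidirectional fit versus DMSO baseline.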

[8] = ATG_VDRE_CIS: Attagene CIS-FACTORIAL HepG2 Assay for human Vitamin D Receptor Element (VDRE) (AID 2282968); conditions: HepG2 VDRE cis-reporter transcription, actives raise or lower the signal
Procedure, shortened: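 Transient MRTU transfection of HepG2, 24 h compound exposure. Readout: reporter transcripts via RT-PCR and capillary electrophoresis, fluorescence. Bidirectional fit vs DMSO.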

[9] = ATG_Sox_CIS: Attagene CIS-FACTORIAL HepG2 Assay for human SRY-box transcription factor (SOX) (AID 2282960); conditions: HepG2 Attagene cis-factorial SOX reporter, mRNA; actives raise or lower the signal
Procedure, shortened: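 HepG2 cells transiently transfected with cis-element-driven multiple reporter transcription units, dosed 24 h; reporter mRNA measured by RT-PCR, FAM labelling, HpaI digestion and capillary electrophoresis. Bidirectional fit versus DMSO baseline.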

Measured: AC50

Sequence of Transcription factor Sp1 (Homo sapiens) (P08047 whole entry, looked up): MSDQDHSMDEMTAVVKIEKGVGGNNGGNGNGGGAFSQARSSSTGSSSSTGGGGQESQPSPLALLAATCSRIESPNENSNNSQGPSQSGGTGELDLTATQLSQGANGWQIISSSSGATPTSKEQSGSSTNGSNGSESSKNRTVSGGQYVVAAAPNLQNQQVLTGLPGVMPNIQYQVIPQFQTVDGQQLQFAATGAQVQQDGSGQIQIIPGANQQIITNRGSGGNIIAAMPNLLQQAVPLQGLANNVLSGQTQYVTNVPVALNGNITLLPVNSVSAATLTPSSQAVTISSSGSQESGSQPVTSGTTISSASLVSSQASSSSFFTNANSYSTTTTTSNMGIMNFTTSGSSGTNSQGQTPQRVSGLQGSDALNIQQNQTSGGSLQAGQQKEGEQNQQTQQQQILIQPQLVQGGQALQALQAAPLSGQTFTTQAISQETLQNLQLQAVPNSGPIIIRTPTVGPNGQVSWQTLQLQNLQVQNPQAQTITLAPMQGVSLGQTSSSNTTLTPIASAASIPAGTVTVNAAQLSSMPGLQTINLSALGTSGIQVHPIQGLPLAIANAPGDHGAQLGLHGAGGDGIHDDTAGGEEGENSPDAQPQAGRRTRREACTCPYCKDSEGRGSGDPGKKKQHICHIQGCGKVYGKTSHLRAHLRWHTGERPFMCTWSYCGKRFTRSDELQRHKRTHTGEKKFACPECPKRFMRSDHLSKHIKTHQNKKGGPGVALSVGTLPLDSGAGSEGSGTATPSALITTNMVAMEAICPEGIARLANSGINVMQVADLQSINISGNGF
Sequence of Signal transducer and activator of transcription 3 (Homo sapiens) (P40763 whole entry, looked up, the tested form may be a part): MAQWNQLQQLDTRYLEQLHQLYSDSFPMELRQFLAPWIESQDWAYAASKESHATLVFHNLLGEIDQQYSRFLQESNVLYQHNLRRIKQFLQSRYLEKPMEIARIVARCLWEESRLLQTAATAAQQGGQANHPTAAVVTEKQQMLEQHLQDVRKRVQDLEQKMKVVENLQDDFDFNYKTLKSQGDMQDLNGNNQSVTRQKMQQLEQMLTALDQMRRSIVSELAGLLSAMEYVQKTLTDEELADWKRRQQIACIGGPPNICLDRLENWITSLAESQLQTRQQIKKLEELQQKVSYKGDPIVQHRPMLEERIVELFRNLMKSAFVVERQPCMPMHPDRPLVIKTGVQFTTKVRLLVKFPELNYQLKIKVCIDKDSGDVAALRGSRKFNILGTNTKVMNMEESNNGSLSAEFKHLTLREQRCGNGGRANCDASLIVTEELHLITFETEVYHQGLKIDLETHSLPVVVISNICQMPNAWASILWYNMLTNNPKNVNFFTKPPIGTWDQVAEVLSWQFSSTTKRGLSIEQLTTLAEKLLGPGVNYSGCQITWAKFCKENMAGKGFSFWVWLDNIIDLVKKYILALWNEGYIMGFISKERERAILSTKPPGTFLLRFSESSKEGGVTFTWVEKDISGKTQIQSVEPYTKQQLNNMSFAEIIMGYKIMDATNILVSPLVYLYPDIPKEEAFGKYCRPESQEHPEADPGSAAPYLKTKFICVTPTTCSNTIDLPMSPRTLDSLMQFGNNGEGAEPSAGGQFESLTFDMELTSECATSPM

CC(C)c1c(C(=O)Nc2ccccc2)c(-c2ccccc2)c(-c2ccc(F)cc2)n1CC[C@@H](O)C[C@@H](O)CC(=O)O
active: [2] 0.156 µM | [4] 66.4 µM and 45 µM | [5] 144 µM | [6] 41.9 µM and 20.2 µM | [8] 14.2 µM and 7.84 µM
inactive: [1] | [2] | [3] | [5] | [7]

Cc1cc(=O)oc2cc(O)ccc12
inactive: [9] | [1] | [2] | [3] | [4] | [5] | [6] | [8]
active: [8] 36 µM

Cc1ccccc1OCC(=O)O
inactive: all assays above

COc1ccccc1NC(=O)c1cc2ccccc2cc1O
active: [9] 100 µM | [1] 27.7 µM | [2] 55.5 µM | [5] 123 µM | [8] 6.49 µM
inactive: [3] | [4] | [6] | [7]

CCN(CCC#N)c1ccccc1
inactive: all assays above

Clc1ccc2c(Cl)ccnc2c1
inactive: all assays above

CC(C)(O)C(=O)c1ccccc1
not listed: [9]
inactive: all other assays above

CCCCCCCCC1CCC(=O)O1 (stereo not given)
inactive: all assays above

CC(C)(C)C1CCCCC1O (stereo not given)
inactive: all assays above

C[C@]12CC[C@@H]3c4ccc(O)cc4CC[C@H]3[C@@H]1C[C@@H](O)[C@@H]2O
active: [8] 27.1 µM
inactive: [9] | [1] | [2] | [3] | [4] | [5] | [6] | [7] | [8]

O=S(=O)(O)c1ccc2cc(O)ccc2c1
inactive: all assays above

CCCC=O
inactive: all assays above

NS(=O)(=O)O
inactive: all assays above

C/C=C/C(=O)C1=C(C)CCCC1(C)C
inactive: [3] | [4] | [6] | [7]
active: [9] 46.1 µM | [1] 35.4 µM | [2] 44.9 µM | [5] 62.7 µM | [8] 7.43 µM

C[C@]12CC[C@@H]3c4ccc(O)cc4CC[C@H]3[C@@H]1CC[C@@H]2OC(=O)CCC1CCCC1
active: [9] 163 µM
inactive: all other assays above

c1cnc2c(c1)ccc1cccnc12
active: [8] 161 µM
inactive: [9] | [1] | [2] | [3] | [4] | [5] | [6] | [7] | [8]

N=C(N)c1ccc(OCCCCCOc2ccc(C(=N)N)cc2)cc1
active: [4] 59 µM | [5] 36.6 µM | [8] 87.5 µM
not listed: [9]
inactive: all other assays above

C[N+](C)(CCCNS(=O)(=O)CCC(F)(F)C(F)(F)C(F)(F)C(F)(F)C(F)(F)C(F)(F)F)CC(=O)[O-]
active: [2] 0.00355 µM | [5] 0.000979 µM
inactive: all other assays above

O=C1OC(=O)c2cc(-c3ccc4c(c3)C(=O)OC4=O)ccc21
inactive: all assays above

Cc1cccc2c1ccc1ccccc12
inactive: all assays above

CCCCC(CC)C(=O)OCCOCCOCCOCCOC(=O)C(CC)CCCC (stereo not given)
active: [8] 27.8 µM
not listed: [7]
inactive: all other assays above

Cc1ccc(S(=O)(=O)O)cc1
inactive: all assays above

Brc1ccc(Oc2ccc(Br)cc2Br)cc1
not listed: [9]
inactive: all other assays above

O=C(O)C(=O)O
not listed: [7]
inactive: all other assays above

O=S(=O)(c1ccc(OCc2ccccc2)cc1)c1ccccc1O
active: [1] 30.6 µM | [2] 22.7 µM | [5] 54.4 µM | [8] 8.61 µM
inactive: all other assays above

CC(C)(C)c1ccc(CCC=O)cc1
active: [5] 162 µM
not listed: [9]
inactive: all other assays above

NC(C(F)(F)F)C(F)(F)F
inactive: all assays above

COCC1CCC(CO)CC1 (stereo not given)
inactive: all assays above

O=C(NCc1ncc(C(F)(F)F)cc1Cl)c1c(Cl)cccc1Cl
active: [2] 10.1 µM
inactive: all other assays above

COc1cc([N+](=O)[O-])ccc1N
not listed: [7] | [9]
inactive: all other assays above

CCOC(C)=O
inactive: all assays above

Cc1cc(Cc2cc(C)cc(C(C)(C)C)c2O)c(O)c(C(C)(C)C)c1
active: [9] 153 µM | [1] 93.6 µM | [3] 160 µM | [5] 180 µM | [7] 56.6 µM
inactive: [2] | [4] | [6] | [8]

Cc1[nH]nc2c1N=C(c1ccccc1Cl)c1cc([N+](=O)[O-])ccc1N2
active: [1] 0.357 µM | [4] 0.288 µM | [5] 3.71 µM
not listed: [9]
inactive: all other assays above

CCCCCCCCCCCC(=O)NCCCN(C)C
active: [2] 8.13 µM | [4] 18.9 µM | [5] 17.5 µM | [8] 18 µM
inactive: all other assays above
